Measured values as given in PubChem BioAssay AID1159580 (chemical genetic matrix, 2015).
Where “and” joins values, the source holds several entries; their conditions need not be identical. Equal entries are not always repeated. Hit rate of the full screen: of about 5,500 compounds, about 2,000 (36%) were called active. Roughly 18% stayed inconclusive and do not appear here. No stated cut-off is given here; in the data, active means normalized growth mostly below about 0.91 (no sharp cut-off); inconclusive means no clear call, values can overlap the other calls; inactive means mostly above about 0.92. This is one part of the list.

Experiment: chemical genetic growth profiling, strain panel (AID 1159580);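 further: tested at 20 µM; growth read once vehicle control cultures reached saturation at 30 °C; 1 = growth at the plate median or of vehicle wells; lower values mean less growth of the strain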
Conditions: S. cerevisiae deletion strains, growth OD

Measured: normalized growth

COc1ccc2c3c([nH]c2c1)C(C)=NCC3
inactive: locus YAL013W, strain DEP1, active compounds read low 1.01 | locus YAL021C, strain ccr4, active compounds read low 0.997 | locus YAL026C, strain drs2, active compounds read low 1.02 | locus YAL030W, strain snc1, active compounds read low 1.01 | locus YBL061C, strain skt5, active compounds read low 1.01 | locus YBR009C, strain hhf1, active compounds read low 0.989 | locus YBR021W, strain FUR4, active compounds read low 1.01 | locus YBR023C, strain chs3, active compounds read low 0.999 | locus YBR171W, strain sec66, active compounds read low 1.01 | locus YBR229C, strain ROT2, active compounds read low 1 | locus YBR231C, strain swc5, active compounds read low 0.997 | locus YBR279W, strain paf1, active compounds read low 1.01 | locus YCL016C, strain dcc1, active compounds read low 1 | locus YCL029C, strain bik1, active compounds read low 0.984 | locus YCL069W, strain vba3, active compounds read low 1.01 | locus YCR088W, strain abp1, active compounds read low 1.01 | locus YDL005C, strain med2, active compounds read low 0.99 | locus YDL035C, strain GPR1, active compounds read low 1.02 | locus YDL040C, strain nat1, active compounds read low 0.986 | locus YDL074C, strain BRE1, active compounds read low 1 | locus YDL101C, strain DUN1, active compounds read low 1.01 | locus YDL134C, strain PPH21, active compounds read low 1 | locus YDL185W, strain tfp1, active compounds read low 0.975 | locus YDL192W, strain arf1, active compounds read low 0.993 | locus YDR001C, strain nth1, active compounds read low 1.02 | locus YDR069C, strain doa4, active compounds read low 0.992 | locus YDR101C, strain arx1, active compounds read low 0.986 | locus YDR137W, strain rgp1, active compounds read low 1.01 | locus YDR150W, strain NUM1, active compounds read low 1.01 | locus YDR159W, strain sac3, active compounds read low 1 | locus YDR162C, strain NBP2, active compounds read low 1 | locus YDR195W, strain ref2 0.954 | locus YDR297W, strain sur2, active compounds read low 0.991 | locus YDR318W, strain mcm21, active compounds read low 0.983 | locus YDR334W, strain swr1, active compounds read low 1.01 | locus YDR335W, strain msn5, active compounds read low 1.01 | locus YDR388W, active compounds read low 0.983 | locus YDR392W, strain spt3, active compounds read low 1.01 | locus YDR502C, strain sam2, active compounds read low 0.989 | locus YEL003W, strain gim4, active compounds read low 1 | locus YEL037C, strain rad23, active compounds read low 1 | locus YEL061C, strain CIN8 (second series), active compounds read low 1.03 | locus YEL061C, strain CIN8, active compounds read low 1.01 | locus YER015W, strain faa2, active compounds read low 0.988 | locus YER016W, strain bim1, active compounds read low 1 | locus YER110C, active compounds read low 0.981 | locus YER111C, strain swi4, active compounds read low 0.993 | locus YER155C, strain BEM2 (second series), active compounds read low 0.98 | locus YER155C, strain BEM2, active compounds read low 1.01 | locus YER167W, strain BCK2, active compounds read low 1.01 | locus YFR010W, strain ubp6, active compounds read low 0.999 | locus YGL078C, strain dbp3, active compounds read low 0.987 | locus YGL086W, strain mad1, active compounds read low 0.991 | locus YGL167C, strain pmr1, active compounds read low 0.993 | locus YGL173C, strain kem1, active compounds read low 0.984 | locus YGL227W, strain vid30, active compounds read low 1 | locus YGL240W, strain doc1, active compounds read low 1.01 | locus YGL248W, strain PDE1, active compounds read low 1 | locus YGL253W, strain hxk2, active compounds read low 1.03 | locus YGR078C, strain PAC10, active compounds read low 1 | locus YGR135W, strain pre9, active compounds read low 0.988 | locus YGR229C, strain SMI1, active compounds read low 1.03 | locus YGR252W, strain gcn5, active compounds read low 0.963 | locus YHR013C, strain ard1, active compounds read low 0.948 | locus YHR027C, strain rpn1, active compounds read low 1.01 | locus YHR030C, strain SLT2, active compounds read low 1.01 and 0.978 | locus YHR079C, strain IRE1 (second series), active compounds read low 0.992 | locus YHR079C, strain IRE1, active compounds read low 1 | locus YHR094C, strain hxt1, active compounds read low 0.991 | locus YHR129C, strain ARP1, active compounds read low 0.999 | locus YHR142W, strain chs7, active compounds read low 1.01 | locus YHR200W, strain rpn10, active compounds read low 0.982 | locus YIL066C, strain RNR3, active compounds read low 1.01 | locus YIL073C, strain SPO22, active compounds read low 1.03 | locus YIL125W, strain kgd1, active compounds read low 0.988 | locus YIR030C, strain dcg1, active compounds read low 0.988 | locus YJL092W, strain hpr5, active compounds read low 1.02 | locus YJL095W, strain BCK1 (second series), active compounds read low 1 | locus YJL095W, strain BCK1, active compounds read low 1.02 and 0.991 | locus YJL115W, strain asf1, active compounds read low 0.994 | locus YJL129C, strain trk1, active compounds read low 1.02 | locus YJL134W, strain LCB3, active compounds read low 1 | locus YJL154C, strain vps35, active compounds read low 1 | locus YJL164C, strain tpk1, active compounds read low 1 | locus YJL166W, strain qcr8, active compounds read low 1 | locus YJL168C, strain set2, active compounds read low 0.986 | locus YJL187C, strain SWE1 (second series), active compounds read low 1.01 | locus YJL187C, strain SWE1, active compounds read low 0.993 | locus YJR043C, strain POL32, active compounds read low 0.982 | locus YJR066W, strain TOR1, active compounds read low 0.929 | locus YJR075W, strain HOC1, active compounds read low 1.01
